# Source: paper PMC7862700, “An all-to-all approach to the identification of sequence-specific readers for epigenetic DNA modifications on cytosine”
# What was measured:
# Assay in all cases: DAPPL (digital affinity profiling via proximity ligation, sequencing); 10 mM Tris-HCl pH 7.5, 50 mM NaCl, 1 mM DTT, 4% glycerol, room temperature, 30 min; GST-TFs on glutathione beads, 16-mer random dsDNA library, 0.1% formaldehyde crosslink after washing; high values mean tight binding
# FLI1 = molecular target: T1, FLI1 (Homo sapiens, UniProt Q01543 1-452); settings: protein: recombinant; tags: N-terminal GST; dsDNA, one strand shown
# T1 sequence: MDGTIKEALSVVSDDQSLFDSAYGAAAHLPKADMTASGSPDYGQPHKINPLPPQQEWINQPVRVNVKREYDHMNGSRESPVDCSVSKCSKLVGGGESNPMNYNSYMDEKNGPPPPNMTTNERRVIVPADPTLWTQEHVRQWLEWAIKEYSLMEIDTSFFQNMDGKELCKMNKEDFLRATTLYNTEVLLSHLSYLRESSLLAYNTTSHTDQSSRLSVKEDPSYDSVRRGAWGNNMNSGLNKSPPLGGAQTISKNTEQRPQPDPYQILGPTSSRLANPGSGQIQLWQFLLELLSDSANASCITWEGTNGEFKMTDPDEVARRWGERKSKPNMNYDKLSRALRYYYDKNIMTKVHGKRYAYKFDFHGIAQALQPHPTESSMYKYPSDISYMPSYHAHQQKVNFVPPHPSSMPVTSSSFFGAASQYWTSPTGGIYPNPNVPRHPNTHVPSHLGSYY
# Outline: (§1)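 A tag-only sample was pooled with DNA-barcoded human transcription factors that had been expressed in yeast as GST fusions and captured on glutathione beads. The pools were incubated for 30 min at room temperature with 200 nmole of a random double-stranded 16-mer DNA library in Tris/NaCl/DTT/glycerol buffer, then washed, crosslinked with 0.1% formaldehyde, proximity-ligated (BsaI/T4 ligase, 1 h, 37 °C), PCR-amplified and sequenced on an Illumina NextSeq500. Binding signal is each hexamer's read frequency for a factor divided by its frequency for the tag-only sample.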
# ELK1 = molecular target: T2, ELK1 (Homo sapiens, UniProt P19419 1-428); settings: protein: recombinant; tags: N-terminal GST; dsDNA, one strand shown
# T2 sequence: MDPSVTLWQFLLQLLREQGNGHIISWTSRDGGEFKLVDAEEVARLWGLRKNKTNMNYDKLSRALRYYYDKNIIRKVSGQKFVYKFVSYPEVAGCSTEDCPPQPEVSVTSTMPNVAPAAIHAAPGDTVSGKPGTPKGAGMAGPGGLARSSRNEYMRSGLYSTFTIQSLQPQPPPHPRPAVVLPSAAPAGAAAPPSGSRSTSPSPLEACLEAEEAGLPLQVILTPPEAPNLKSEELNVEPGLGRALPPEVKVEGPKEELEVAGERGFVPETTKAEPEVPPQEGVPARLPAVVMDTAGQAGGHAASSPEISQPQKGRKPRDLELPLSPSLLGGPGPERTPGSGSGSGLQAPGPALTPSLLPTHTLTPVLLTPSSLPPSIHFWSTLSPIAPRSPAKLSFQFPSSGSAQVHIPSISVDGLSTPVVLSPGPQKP
# Outline: as §1
# GABPA = molecular target: T3, GABPA (Homo sapiens, UniProt Q06546 1-454); settings: protein: recombinant; tags: N-terminal GST; dsDNA, one strand shown
# T3 sequence: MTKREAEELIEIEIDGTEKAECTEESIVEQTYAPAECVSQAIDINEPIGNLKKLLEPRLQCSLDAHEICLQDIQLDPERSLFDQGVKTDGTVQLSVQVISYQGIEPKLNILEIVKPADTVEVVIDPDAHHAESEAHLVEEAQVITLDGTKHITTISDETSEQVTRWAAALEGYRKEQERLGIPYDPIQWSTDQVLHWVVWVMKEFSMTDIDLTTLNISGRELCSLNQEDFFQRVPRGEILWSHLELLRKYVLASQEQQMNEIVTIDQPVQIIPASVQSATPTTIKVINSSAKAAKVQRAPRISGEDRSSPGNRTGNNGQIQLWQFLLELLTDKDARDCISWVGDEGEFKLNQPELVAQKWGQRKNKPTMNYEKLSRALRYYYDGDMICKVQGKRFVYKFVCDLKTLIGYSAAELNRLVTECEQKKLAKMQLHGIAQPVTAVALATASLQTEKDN
# Outline: as §1
# ERG = molecular target: T4, ERG (Homo sapiens, UniProt P11308 1-479); settings: protein: recombinant; tags: N-terminal GST; dsDNA, one strand shown
# T4 sequence: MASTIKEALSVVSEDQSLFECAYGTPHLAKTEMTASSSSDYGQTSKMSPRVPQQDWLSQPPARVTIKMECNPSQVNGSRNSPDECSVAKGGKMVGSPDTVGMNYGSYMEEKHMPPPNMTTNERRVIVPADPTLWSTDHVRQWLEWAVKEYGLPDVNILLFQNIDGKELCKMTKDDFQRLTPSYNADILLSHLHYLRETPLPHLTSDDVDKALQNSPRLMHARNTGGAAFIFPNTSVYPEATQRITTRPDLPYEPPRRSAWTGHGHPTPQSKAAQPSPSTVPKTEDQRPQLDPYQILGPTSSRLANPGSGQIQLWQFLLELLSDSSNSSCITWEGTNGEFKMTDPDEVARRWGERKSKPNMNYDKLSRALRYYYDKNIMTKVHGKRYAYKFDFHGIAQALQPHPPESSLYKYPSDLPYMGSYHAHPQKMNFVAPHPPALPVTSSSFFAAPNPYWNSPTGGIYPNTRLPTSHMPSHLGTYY
# Outline: as §1
# ELF1 = ELF1 (Homo sapiens, UniProt P32519 1-619); settings: protein: recombinant; tags: N-terminal GST; dsDNA, one strand shown
# ELF1, sequence (P32519 whole entry): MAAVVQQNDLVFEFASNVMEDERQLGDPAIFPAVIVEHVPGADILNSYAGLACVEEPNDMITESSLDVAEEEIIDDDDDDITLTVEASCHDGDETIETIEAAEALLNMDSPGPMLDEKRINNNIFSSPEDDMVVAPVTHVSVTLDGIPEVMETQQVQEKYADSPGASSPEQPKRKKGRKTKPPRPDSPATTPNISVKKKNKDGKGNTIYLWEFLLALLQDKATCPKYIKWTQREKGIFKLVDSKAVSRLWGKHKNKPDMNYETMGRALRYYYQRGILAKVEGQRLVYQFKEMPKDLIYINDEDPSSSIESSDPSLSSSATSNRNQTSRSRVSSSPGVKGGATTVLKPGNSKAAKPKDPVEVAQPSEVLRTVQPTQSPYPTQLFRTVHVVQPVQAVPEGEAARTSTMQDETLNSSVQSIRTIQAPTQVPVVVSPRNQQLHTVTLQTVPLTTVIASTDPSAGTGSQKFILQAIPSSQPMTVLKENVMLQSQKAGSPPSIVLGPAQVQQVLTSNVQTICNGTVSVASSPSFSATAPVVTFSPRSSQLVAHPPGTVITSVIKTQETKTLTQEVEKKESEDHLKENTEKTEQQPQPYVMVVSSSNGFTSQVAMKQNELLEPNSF
# Outline: as §1
# EHF = molecular target: T5, EHF (Homo sapiens, UniProt Q9NZC4 1-300); settings: protein: recombinant; tags: N-terminal GST; dsDNA, one strand shown
# T5 sequence: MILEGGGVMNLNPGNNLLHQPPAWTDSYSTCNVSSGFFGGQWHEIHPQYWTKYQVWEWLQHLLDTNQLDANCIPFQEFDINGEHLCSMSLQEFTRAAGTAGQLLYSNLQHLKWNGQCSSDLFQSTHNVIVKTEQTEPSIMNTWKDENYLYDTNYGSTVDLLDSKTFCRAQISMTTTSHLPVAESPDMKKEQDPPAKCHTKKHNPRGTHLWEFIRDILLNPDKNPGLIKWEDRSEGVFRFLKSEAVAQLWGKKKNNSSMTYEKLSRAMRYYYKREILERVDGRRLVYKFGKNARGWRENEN
# Outline: as §1
# SPI1 = SPI1 (Homo sapiens, UniProt P17947 1-270); settings: protein: recombinant; tags: N-terminal GST; dsDNA, one strand shown
# Outline: as §1
# SPIB = SPIB (Homo sapiens, UniProt Q01892 1-262); settings: protein: recombinant; tags: N-terminal GST; dsDNA, one strand shown
# SPIB, sequence (Q01892 whole entry): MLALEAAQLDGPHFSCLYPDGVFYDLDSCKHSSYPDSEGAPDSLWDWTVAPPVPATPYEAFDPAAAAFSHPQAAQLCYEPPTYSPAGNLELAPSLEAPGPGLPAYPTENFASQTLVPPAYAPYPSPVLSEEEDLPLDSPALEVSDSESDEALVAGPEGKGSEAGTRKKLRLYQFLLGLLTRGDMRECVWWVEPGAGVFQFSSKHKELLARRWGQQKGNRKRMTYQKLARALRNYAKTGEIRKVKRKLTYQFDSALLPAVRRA
# Outline: as §1
# ELK3 = molecular target: T6, ELK3 (Homo sapiens, UniProt P41970 1-407); settings: protein: recombinant; tags: N-terminal GST; dsDNA, one strand shown
# T6 sequence: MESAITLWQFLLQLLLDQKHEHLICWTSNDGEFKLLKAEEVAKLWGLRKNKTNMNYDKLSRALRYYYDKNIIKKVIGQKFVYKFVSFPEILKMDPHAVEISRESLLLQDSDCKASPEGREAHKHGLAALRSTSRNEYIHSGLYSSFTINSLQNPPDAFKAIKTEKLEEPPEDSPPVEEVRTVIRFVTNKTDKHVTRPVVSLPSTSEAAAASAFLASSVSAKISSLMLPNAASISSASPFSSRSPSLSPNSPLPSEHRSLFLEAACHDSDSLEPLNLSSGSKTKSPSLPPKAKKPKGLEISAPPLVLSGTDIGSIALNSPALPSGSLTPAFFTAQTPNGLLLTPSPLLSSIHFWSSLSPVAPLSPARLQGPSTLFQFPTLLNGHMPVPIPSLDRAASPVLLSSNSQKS
# Outline: as §1
# FEV = molecular target: T7, FEV (Homo sapiens, UniProt Q99581 1-238); settings: protein: recombinant; tags: N-terminal GST; dsDNA, one strand shown
# T7 sequence: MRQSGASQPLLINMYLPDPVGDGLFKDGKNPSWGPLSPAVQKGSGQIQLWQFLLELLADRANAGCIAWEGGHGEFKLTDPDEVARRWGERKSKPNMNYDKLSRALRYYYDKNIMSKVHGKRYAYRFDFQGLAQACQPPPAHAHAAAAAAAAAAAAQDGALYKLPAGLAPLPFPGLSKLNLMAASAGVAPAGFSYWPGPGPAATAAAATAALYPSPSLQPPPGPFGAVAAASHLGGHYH
# Outline: as §1
# ETV5 = ETV5 (Homo sapiens, UniProt P41161 1-510); settings: protein: recombinant; tags: N-terminal GST; dsDNA, one strand shown
# ETV5, sequence (P41161 whole entry): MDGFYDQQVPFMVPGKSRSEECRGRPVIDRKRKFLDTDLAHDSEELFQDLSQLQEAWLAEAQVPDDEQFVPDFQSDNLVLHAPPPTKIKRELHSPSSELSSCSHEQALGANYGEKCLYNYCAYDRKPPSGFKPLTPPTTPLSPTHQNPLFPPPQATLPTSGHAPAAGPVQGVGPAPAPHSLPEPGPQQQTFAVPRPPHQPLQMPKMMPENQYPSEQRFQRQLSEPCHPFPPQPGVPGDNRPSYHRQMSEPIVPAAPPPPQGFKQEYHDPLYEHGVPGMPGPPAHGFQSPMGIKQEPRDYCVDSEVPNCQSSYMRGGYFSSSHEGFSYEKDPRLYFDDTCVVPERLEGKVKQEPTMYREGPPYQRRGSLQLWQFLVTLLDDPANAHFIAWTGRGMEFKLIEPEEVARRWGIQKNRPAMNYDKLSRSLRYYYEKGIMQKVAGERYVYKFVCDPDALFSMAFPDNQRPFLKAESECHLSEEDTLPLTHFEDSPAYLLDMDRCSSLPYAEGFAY
# Outline: as §1
# HSF1 = HSF1 (Homo sapiens, UniProt Q00613 1-529); settings: protein: recombinant; tags: N-terminal GST; chain copies: 3; dsDNA, one strand shown
# HSF1, sequence (Q00613 whole entry): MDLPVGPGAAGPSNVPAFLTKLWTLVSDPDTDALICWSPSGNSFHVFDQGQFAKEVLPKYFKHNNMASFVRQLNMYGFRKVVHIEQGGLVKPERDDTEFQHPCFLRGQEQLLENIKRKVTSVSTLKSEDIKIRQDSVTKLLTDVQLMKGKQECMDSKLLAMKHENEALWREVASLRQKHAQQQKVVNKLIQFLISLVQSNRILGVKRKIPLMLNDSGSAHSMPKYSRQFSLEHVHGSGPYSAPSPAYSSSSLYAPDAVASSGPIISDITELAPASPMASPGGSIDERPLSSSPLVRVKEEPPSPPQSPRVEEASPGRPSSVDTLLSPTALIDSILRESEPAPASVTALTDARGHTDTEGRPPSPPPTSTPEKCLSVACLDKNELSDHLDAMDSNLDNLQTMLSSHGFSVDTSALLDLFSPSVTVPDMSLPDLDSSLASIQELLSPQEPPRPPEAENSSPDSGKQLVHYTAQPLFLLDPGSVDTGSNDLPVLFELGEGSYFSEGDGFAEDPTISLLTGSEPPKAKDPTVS
# Outline: as §1
# SPIC = molecular target: T8, SPIC (Homo sapiens, UniProt Q8N5J4 1-248); settings: protein: recombinant; tags: N-terminal GST; dsDNA, one strand shown
# T8 sequence: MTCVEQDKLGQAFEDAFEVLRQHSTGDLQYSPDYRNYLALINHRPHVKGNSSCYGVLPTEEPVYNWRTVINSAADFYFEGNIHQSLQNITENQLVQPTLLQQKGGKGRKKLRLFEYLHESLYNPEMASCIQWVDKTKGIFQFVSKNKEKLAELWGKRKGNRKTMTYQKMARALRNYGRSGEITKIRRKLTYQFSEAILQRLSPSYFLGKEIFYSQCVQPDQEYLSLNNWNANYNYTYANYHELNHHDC
# Outline: as §1
# ELF4 = ELF4 (Homo sapiens, UniProt Q99607 1-663); settings: protein: recombinant; tags: N-terminal GST; dsDNA, one strand shown
# ELF4, sequence (Q99607 whole entry): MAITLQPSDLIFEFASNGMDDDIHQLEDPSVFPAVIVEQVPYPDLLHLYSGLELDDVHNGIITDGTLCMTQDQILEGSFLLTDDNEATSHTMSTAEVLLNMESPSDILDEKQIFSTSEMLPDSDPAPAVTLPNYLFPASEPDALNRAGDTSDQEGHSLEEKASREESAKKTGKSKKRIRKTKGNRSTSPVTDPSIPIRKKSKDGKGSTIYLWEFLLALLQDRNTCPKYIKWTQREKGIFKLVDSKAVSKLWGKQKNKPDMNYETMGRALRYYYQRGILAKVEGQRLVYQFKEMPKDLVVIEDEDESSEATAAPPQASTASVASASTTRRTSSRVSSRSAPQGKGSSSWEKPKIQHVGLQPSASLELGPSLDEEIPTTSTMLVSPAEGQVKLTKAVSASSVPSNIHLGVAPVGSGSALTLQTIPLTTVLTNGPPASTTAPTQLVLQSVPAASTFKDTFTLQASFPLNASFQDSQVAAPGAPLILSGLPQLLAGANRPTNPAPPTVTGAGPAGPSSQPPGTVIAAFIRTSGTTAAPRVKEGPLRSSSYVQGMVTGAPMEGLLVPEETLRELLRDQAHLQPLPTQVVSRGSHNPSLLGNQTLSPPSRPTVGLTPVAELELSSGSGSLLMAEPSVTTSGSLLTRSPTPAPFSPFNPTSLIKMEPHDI
# Outline: as §1
# ELK4 = molecular target: T9, ELK4 (Homo sapiens, UniProt P28324-2 1-405); settings: protein: recombinant; tags: N-terminal GST; dsDNA, one strand shown
# T9 sequence: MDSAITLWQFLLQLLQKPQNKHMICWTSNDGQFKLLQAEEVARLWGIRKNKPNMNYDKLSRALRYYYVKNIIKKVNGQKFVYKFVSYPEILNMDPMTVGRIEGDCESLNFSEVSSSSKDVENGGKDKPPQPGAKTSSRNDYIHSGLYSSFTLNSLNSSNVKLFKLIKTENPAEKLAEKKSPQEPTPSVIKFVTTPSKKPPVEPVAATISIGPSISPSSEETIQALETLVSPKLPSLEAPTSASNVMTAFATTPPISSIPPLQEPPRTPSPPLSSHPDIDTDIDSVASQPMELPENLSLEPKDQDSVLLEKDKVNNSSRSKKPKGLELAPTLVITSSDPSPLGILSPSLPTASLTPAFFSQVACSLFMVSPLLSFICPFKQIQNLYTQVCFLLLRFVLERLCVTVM
# Outline: as §1
# ETV2 = molecular target: T10, ETV2 (Homo sapiens, UniProt O00321 1-342); settings: protein: recombinant; tags: N-terminal GST; dsDNA, one strand shown
# T10 sequence: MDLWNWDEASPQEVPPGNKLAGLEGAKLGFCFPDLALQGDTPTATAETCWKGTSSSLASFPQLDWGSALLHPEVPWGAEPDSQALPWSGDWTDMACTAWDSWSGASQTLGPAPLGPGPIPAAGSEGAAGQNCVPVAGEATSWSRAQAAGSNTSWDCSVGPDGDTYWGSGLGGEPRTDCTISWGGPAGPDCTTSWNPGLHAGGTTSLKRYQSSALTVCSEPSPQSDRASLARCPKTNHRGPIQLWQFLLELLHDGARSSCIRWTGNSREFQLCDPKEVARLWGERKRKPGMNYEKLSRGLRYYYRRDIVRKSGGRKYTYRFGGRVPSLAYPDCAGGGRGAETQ
# Outline: as §1
# ELF3 = molecular target: T11, ELF3 (Homo sapiens, UniProt P78545 1-371); settings: protein: recombinant; tags: N-terminal GST; dsDNA, one strand shown
# T11 sequence: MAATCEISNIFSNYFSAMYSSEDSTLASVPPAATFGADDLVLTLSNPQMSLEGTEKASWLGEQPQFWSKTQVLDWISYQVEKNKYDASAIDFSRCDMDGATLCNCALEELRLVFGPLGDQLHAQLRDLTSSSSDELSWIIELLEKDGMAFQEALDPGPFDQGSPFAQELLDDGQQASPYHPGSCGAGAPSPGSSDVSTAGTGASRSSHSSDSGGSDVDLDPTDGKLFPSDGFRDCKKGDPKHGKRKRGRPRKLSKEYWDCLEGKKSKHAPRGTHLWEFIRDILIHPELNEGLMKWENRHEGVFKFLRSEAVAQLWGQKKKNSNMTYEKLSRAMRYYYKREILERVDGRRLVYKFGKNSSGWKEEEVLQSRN
# Outline: as §1
# CRX = CRX (Homo sapiens, UniProt O43186 1-299); settings: protein: recombinant; tags: N-terminal GST; dsDNA, one strand shown
# CRX, sequence (O43186 whole entry): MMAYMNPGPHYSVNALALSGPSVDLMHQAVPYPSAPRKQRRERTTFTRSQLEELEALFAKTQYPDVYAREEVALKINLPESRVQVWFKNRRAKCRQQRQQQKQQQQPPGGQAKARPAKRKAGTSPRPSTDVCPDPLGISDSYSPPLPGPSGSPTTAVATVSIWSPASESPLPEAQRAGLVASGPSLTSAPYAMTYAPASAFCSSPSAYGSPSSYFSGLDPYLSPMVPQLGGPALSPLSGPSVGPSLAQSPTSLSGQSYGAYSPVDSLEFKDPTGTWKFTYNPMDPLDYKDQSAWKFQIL
# Outline: as §1
# ETV1 = ETV1 (Homo sapiens, UniProt P50549 1-477); settings: protein: recombinant; tags: N-terminal GST; dsDNA, one strand shown
# ETV1, sequence (P50549 whole entry): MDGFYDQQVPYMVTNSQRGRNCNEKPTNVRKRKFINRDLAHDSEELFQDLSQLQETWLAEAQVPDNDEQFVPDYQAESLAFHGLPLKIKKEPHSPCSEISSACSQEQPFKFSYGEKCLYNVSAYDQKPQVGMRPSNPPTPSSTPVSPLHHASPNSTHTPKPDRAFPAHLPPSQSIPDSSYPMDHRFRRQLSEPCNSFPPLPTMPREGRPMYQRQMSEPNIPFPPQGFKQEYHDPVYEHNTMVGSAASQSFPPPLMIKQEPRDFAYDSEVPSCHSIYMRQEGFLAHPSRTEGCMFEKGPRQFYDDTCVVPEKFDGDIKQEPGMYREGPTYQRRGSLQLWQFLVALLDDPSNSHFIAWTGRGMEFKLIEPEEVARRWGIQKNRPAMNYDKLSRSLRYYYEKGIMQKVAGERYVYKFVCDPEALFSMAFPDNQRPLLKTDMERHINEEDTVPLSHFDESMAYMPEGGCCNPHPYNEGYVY
# Outline: as §1
sequence,measurement,setting,value
TCCCTC,binding signal,FLI1,"1.58 fold enrichment (6-mer frequency, TF over GST control)"
same,binding signal,ELK1,"1.6 fold enrichment (6-mer frequency, TF over GST control)"
same,binding signal,GABPA,"1.47 fold enrichment (6-mer frequency, TF over GST control)"
same,binding signal,ERG,"1.45 fold enrichment (6-mer frequency, TF over GST control)"
same,binding signal,ELF1,"1.51 fold enrichment (6-mer frequency, TF over GST control)"
same,binding signal,EHF,"1.48 fold enrichment (6-mer frequency, TF over GST control)"
same,binding signal,SPI1,"1.5 fold enrichment (6-mer frequency, TF over GST control)"
same,binding signal,SPIB,"1.58 fold enrichment (6-mer frequency, TF over GST control)"
same,binding signal,ELK3,"1.47 fold enrichment (6-mer frequency, TF over GST control)"
same,binding signal,FEV,"1.56 fold enrichment (6-mer frequency, TF over GST control)"
same,binding signal,ETV5,"1.43 fold enrichment (6-mer frequency, TF over GST control)"
same,binding signal,HSF1,"1.38 fold enrichment (6-mer frequency, TF over GST control)"
same,binding signal,SPIC,"1.35 fold enrichment (6-mer frequency, TF over GST control)"
same,binding signal,ELF4,"1.7 fold enrichment (6-mer frequency, TF over GST control)"
same,binding signal,ELK4,"1.78 fold enrichment (6-mer frequency, TF over GST control)"
same,binding signal,ETV2,"1.43 fold enrichment (6-mer frequency, TF over GST control)"
same,binding signal,ELF3,"1.43 fold enrichment (6-mer frequency, TF over GST control)"
same,binding signal,CRX,"1.41 fold enrichment (6-mer frequency, TF over GST control)"
same,binding signal,ETV1,"1.43 fold enrichment (6-mer frequency, TF over GST control)"
